T cruzi growth-1 = T. cruzi intracellular proliferation inhibitors, primary screen, cell-based, beta-gal Tulahuen parasites, NIH3T3 host, luminescence; AID 624255, 2012; T. cruzi beta-gal in NIH3T3, GalScreen luminescence, 90 h; inhibition, % at 8.34 µM; 77,000 tested, 5.9% active;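 active = mean inhibition above about 93%, with at least 55% of replicates each passing it, limit read from the data, passing the limit was not always enough; inconclusive = only one of those two conditions holds; inactive = neither condition holds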
Pf Dd2 inh = P. falciparum Dd2 growth inhibitors, primary screen, SYBR Green fluorescence, single dose replicates; AID 1159554, 2015; 72 h; hits give low values; activity change, % at 10 µM; 94,000 tested, 2.3% active; in the data active = activity change below about -80%; inconclusive = no clear call, values can overlap the other calls
C diff growth = C. difficile growth inhibitors, primary screen, HTS. Clostridium difficile clinical isolate growth, OD600, 24 h; hits give low values. growth activity, negative = inhibition, % at 16 µg/mL (by protocol). 86,000 tested, 0.25% active;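 active = mean growth activity at or below -80% and every replicate also at or below -80%; inconclusive = mean at or below -80% but some replicate above -80%; inactive = mean growth activity above -80%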;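 note: 0% = DMSO wells and -100% = levofloxacin 16 µg/mL wells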
T cruzi growth-2 = T. cruzi intracellular proliferation inhibitors, confirmation, cell-based, NIH3T3 host, beta-gal parasite, luminescence, cherry-pick. 5,600 tested, 72% active. shares compounds with T cruzi growth-1. T. cruzi beta-gal in NIH3T3, GalScreen luminescence, 90 h. inhibition, % at 8.35 µM;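 active = mean replicate inhibition above about 95% and at least 55% of replicates individually reaching it, limit read from the data; inconclusive = only one of the two criteria is met; inactive = neither criterion is met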
T cruzi growth-3 = inhibitors of intracellular T. cruzi replication, confirmation, NIH3T3 host cells, beta-gal parasites, cherry-pick, set 2; inhibition, % at 2.09 µM; T. cruzi beta-gal in NIH3T3, GalScreen luminescence, 90 h; shares compounds with T cruzi growth-1; 5,600 tested, 21% active;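 active = mean inhibition above about 95%, with at least 55% of replicates also reaching it, limit read from the data; inconclusive = meets just one of the two conditions; inactive = meets neither condition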;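 note: plate controls were neutral control median for no effect and positive control median for full effect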
NIH3T3 tox = cytotoxicity in mouse NIH/3T3 fibroblasts, confirmation, cytotoxicity control for T. cruzi proliferation inhibitor project, cell-based, cherry-pick, single point; 5,600 tested, 14% active; NIH/3T3 viability, CellTiter-Glo ATP luminescence, 90 h; shares compounds with T cruzi growth-1; cytotoxicity (signal decrease), % at 8.35 µM;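 active = mean signal decrease across replicates above about 35% based on untreated-well scatter, with enough replicates individually passing, limit read from the data; inconclusive = no rule stated though some were filed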;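 note: 0% = median of neutral control wells and 100% = median of positive control wells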
NIH3T3 tox 2 = NIH/3T3 fibroblast cytotoxicity, confirmation, cytotoxicity control, cell-based, cherry-pick, single point, set 2; 5,600 tested, 56% active; inhibition, % at 24.9 µM; AID 651744, 2012; shares compounds with T cruzi growth-1; NIH/3T3 viability, CellTiter-Glo ATP luminescence, 90 h;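 active = mean loss of cell viability signal at or above a set limit, and enough replicates individually reaching it; inconclusive = meets only the mean limit or only the replicate share; inactive = meets neither condition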;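 note: 0% = median of neutral control wells and 100% = median of positive control wells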
The depositor's hits bear a star; ? = inconclusive; . = not tested or not shown; ! = not confirmed by another sample. The list is not random: actives were taken first. Their share in the collection is about 6.7%.

SMILES | T cruzi growth-1 | Pf Dd2 inh | C diff growth | T cruzi growth-2 | T cruzi growth-3 | NIH3T3 tox | NIH3T3 tox 2
C[C@@H]1CCCCO[C@H](CN(C)S(=O)(=O)c2ccc(Cl)cc2)[C@@H](C)CN([C@@H](C)CO)C(=O)c2cc(N(C)C)ccc2O1 | 100* | -38 | -4 | 111* | 28 | -17 | -18
CCC(=O)Nc1ccc2c(c1)C(=O)N(C)[C@@H]1CC[C@@H](CC(=O)N3CCCCC3)O[C@@H]1CO2 | 56 | 2 | -7 | . | . | . | .
CC(C)NC(=O)Nc1ccc2c(c1)C(=O)N([C@@H](C)CO)C[C@H](C)[C@@H](CN(C)Cc1ccc(Cl)c(Cl)c1)OCCCC[C@@H](C)O2 | . | -78 | 18 | . | . | . | .
C[C@H](CO)N1C[C@H](C)[C@H](CN(C)C(=O)Nc2cccc3ccccc23)Oc2c(NC(=O)Nc3ccc(C(F)(F)F)cc3)cccc2C1=O | 89 | -16 | -36 | . | . | . | .
C/C=C/c1ccc2c(c1)O[C@H](CN(C)C(=O)c1ccccc1)[C@H](C)CN([C@H](C)CO)S2(=O)=O | . | -8 | -3 | . | . | . | .
C[C@H](CO)N1C[C@H](C)[C@H](CN(C)C(=O)C2CCOCC2)Oc2cc(C3=CCCCC3)ccc2S1(=O)=O | . | -9 | 2 | . | . | . | .
CNC[C@H]1OCCCC[C@H](C)Oc2ccc(NS(=O)(=O)c3c(C)noc3C)cc2C(=O)N([C@H](C)CO)C[C@@H]1C | 23 | 29 | -2 | . | . | . | .
C/C=C/c1ccc([C@@H]2[C@@H](C#N)N(c3nc(CC)cs3)[C@@H]2CO)cc1 | 21 | 6 | 1 | . | . | . | .
COc1ccc(NC(=O)Nc2ccc3c(c2)C(=O)N([C@@H](C)CO)C[C@@H](C)[C@H](CN(C)Cc2ccccc2)OCCCC[C@H](C)O3)cc1 | 100* | -39 | 1 | 110* | 42 | 9 | 35*
C[C@H](CO)N1C[C@H](C)[C@H](CN(C)C(=O)Cc2ccncc2)Oc2cc(C#CC3CC3)ccc2S1(=O)=O | 79 | -31 | 2 | . | . | . | .
CC(C)CC#Cc1ccc2c(c1)O[C@H](CN(C)CC1CC1)[C@H](C)CN([C@@H](C)CO)S2(=O)=O | ? | -47 | 13 | 100* | 90 | 40* | 107*
CCCNC(=O)Nc1ccc2c(c1)C(=O)N(C)C[C@@H](OC)[C@H](C)CN(CC1CCCC1)[C@@H](C)CO2 | -32 | . | . | . | . | . | .
C[C@@H]1CN([C@H](C)CO)S(=O)(=O)c2ccc(-c3ccc(F)cc3)cc2O[C@@H]1CN(C)C(=O)C1CCCCC1 | 108* | -20 | -2 | 103* | 92 | 28 | 102*
CN(C)CC#Cc1ccc([C@@H]2[C@@H](CO)N3CCCCN(C(=O)Nc4cc(F)ccc4F)C[C@H]23)cc1 | 100* | -4 | 5 | ? | 45 | 8 | 28*
O=C(Nc1cccc(F)c1)N1C[C@@H]2N[C@H](C1)C2c1ccc(-c2cccnc2)cc1 (stereo partly drawn) | . | -51 | 11 | . | . | . | .
CCS(=O)(=O)Nc1ccc2c(c1)C(=O)N(C)[C@@H]1CC[C@H](CC(=O)NCc3ccccc3F)O[C@H]1CO2 | 4 | . | 2 | . | . | . | .
CC(=O)N[C@H]1CC[C@@H](CCNC(=O)Nc2ccc(C(F)(F)F)cc2)O[C@H]1CO | -62 | 21 | -11 | . | . | . | .
C[C@H](CO)N1C[C@H](C)[C@@H](CN(C)Cc2ccc3c(c2)OCO3)Oc2cc(-c3cccc(C(=O)N(C)C)c3)ccc2S1(=O)=O | . | -71 | 0 | . | . | . | .
CO[C@H]1CC[C@H]2CCN(C)C(=O)[C@H](C)[C@@H](OC)CN(C)C(=O)c3cccc(C#N)c3OC[C@H]1O2 | -19 | 30 | . | . | . | . | .
CCC(=O)N[C@H]1CC[C@@H](CCNC(=O)Nc2ccc(C(F)(F)F)cc2)O[C@H]1CO | 55 | -28 | . | . | . | . | .
N#Cc1cccc(-c2ccc3c(c2)[C@H]2[C@H](CCN2Cc2ccc4c(c2)OCO4)[C@H](CO)N3)c1 | 46 | -71 | -39 | . | . | . | .
Cc1ccc(-c2ccc3c(c2)O[C@H](CN(C)Cc2cccnc2)[C@@H](C)CN([C@H](C)CO)S3(=O)=O)cc1 | 119* | ? | 3 | 99* | 112* | 80* | 92*
C[C@H](CO)N1C[C@H](C)[C@H](CN(C)C(=O)Nc2ccccc2)Oc2ncc(C#Cc3cccc(F)c3)cc2C1=O | 35 | -56 | 25 | . | . | . | .
COc1ccccc1-c1ccc2c(c1)O[C@@H](CN(C)S(=O)(=O)c1ccccc1)[C@@H](C)CN([C@H](C)CO)S2(=O)=O | 90* | -51 | 14 | 105* | 58 | 60* | 49*
COc1ccc(-c2ccc([C@H]3[C@@H](CO)N4CCCCN(CC5CCOCC5)C[C@H]34)cc2)cc1 | 101* | -32 | -9 | 94 | 67 | 19 | 96*
SMILES | T cruzi growth-1 | Pf Dd2 inh | C diff growth | T cruzi growth-2 | T cruzi growth-3 | NIH3T3 tox | NIH3T3 tox 2
C[C@@H]1CCCCO[C@@H](CN(C)S(=O)(=O)c2ccc(Cl)cc2)[C@H](C)CN([C@H](C)CO)C(=O)c2cc(NC(=O)Cc3ccccc3)ccc2O1 | 116* | -78 | 2 | 105* | 103* | -28 | 18
CCCC#Cc1ccc([C@@H]2[C@@H](CO)N3CCCCN(S(=O)(=O)Cc4ccccc4)C[C@@H]23)cc1 | 84 | -14 | 34 | . | . | . | .
C[C@H](CO)N1C[C@H](C)[C@@H](CN(C)C)Oc2ccc(NS(=O)(=O)c3ccc(Cl)cc3)cc2C1=O | . | 8 | 0 | . | . | . | .
CC(C)CC#Cc1ccc2c(c1)O[C@@H](CN(C)C(=O)NC1CCCC1)[C@@H](C)CN([C@@H](C)CO)S2(=O)=O | 120* | -21 | -17 | 101* | 84 | -19 | 104*
CCC(=O)N1CC[C@@H]2[C@H]1c1cc(-c3ccc(C#N)cc3)ccc1N(C)[C@H]2CO | 81 | 18 | 1 | . | . | . | .
Cc1cccc(-c2ccc([C@H]3[C@@H](CO)N4CCCCN(C(=O)c5cccnc5)C[C@@H]34)cc2)c1 | ? | 26 | -10 | 108* | 42 | 36* | 22
CO[C@H]1CN(C)C(=O)c2cc(NC(=O)c3ccccc3)ccc2OC[C@H](C)N(C(=O)CN(C)C)C[C@@H]1C | 6 | 2 | -4 | . | . | . | .
CCS(=O)(=O)N1CC2(C1)[C@H](c1ccccc1)[C@H](CO)N2CCC(F)(F)F | . | 7 | -5 | . | . | . | .
O=S(=O)(Cc1ccccc1)N1CCCCN2[C@H](C1)[C@H](c1ccc(-c3ccccc3)cc1)[C@@H]2CO | 118* | -43 | 5 | 105* | 62 | 28 | 104*

Compound activity (PubChem)
